In the library only some 3.2% were active in any assay of this set; here they are far more common.
GBA mod – alters purified human glucocerebrosidase activity. P04062. purified enzyme, resorufin glucoside fluorescence (screen aimed at inhibitors), 20 min. Potency, µM. 48,000 tested, 1.1% active; in the data active = potency below about 15 µM; inconclusive = mostly about 16 µM to 33 µM;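 note: the screen sought inhibitors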
Target sequence (P04062 whole entry, looked up): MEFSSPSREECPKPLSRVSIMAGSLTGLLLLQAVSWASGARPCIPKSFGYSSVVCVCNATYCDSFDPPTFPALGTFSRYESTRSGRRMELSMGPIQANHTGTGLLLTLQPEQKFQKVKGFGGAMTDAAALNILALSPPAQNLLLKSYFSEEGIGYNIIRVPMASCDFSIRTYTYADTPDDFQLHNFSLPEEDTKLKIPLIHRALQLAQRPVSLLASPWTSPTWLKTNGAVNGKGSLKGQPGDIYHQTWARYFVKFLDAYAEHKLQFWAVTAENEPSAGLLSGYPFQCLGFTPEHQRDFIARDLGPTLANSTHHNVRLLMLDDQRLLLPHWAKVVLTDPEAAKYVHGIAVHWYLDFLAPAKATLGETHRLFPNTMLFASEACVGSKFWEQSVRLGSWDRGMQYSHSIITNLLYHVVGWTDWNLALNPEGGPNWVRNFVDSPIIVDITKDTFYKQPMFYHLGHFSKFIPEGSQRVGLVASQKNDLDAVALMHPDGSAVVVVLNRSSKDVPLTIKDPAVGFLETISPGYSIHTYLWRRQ
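Wild-type enzyme at 0.2 nM final in 50mM citric acid/KH2PO4, 10mM sodium taurocholate, 0.01% tween-20, pH 5.9, with resorufin beta-D-glucopyranoside at 30 uM final. Compounds titrated, 20 min at RT, red fluorescence read; AC50 from titration.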
PK Bst – modulators of Bacillus stearothermophilus pyruvate kinase; 51,000 tested, 1.2% active; Potency, µM; AID 361; purified pyruvate kinase, luminescence ATP production; ribose 5-phosphate activator present at AC10; in the data active = potency below about 11 µM; inconclusive = mostly about 12 µM to 25 µM;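 the screen sought inhibitors and activators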;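 note: scaled between full activation by ribose 5 phosphate and full inhibition by luteolin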
Luciferase inh – blocks Photinus pyralis firefly luciferase activity. P08659. Potency, µM (titrated, usually from 57.1 µM), for the others: at the highest dose activity change, negative = inhibition, hits mostly inhibitors. purified firefly luciferase, luminescence, 8 min. 72,000 tested, 2.2% active; active = well fitted inhibition curve with a large enough effect; inconclusive = small, poorly fitted or top-dose-only effect; note: % is set by controls: 0 for no effect and ±100 for the full control effect; nearly all actives have a fitted effect of over 40% in size
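Luminescence read-out after 8 min at room temperature; enzyme reaction used luciferin plus 10 uM ATP (linear range) in imidazole buffer pH 7.2 with KCl, MgCl2, Tween 20 and BSA. Each sample was run as a titration.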
The depositor's hits bear a star; [ ] = dose if it differs, or a comment. Potency is the fitted concentration of half-maximal effect.

`CN1CCN(CC(=O)N2c3ccccc3Sc3cc4ccccc4cc32)CC1` gave Luciferase inh 4%[11.4 µM].
Screening Cc1nc2cc(Cl)ccc2n1CCO returned GBA mod >77, PK Bst >57 and Luciferase inh -1%.
CCOC(=O)N/N=C1/C[C@@H](O)[C@@H](O)[C@@H]2[C@@H]3C(=O)N(CC)C(=O)[C@H]3CC[C@@H]12 was read as Luciferase inh -1%[11.4 µM].
Screening N#CCCn1c(=O)c(CCc2ccccc2)nc2cnc(Nc3ccccc3)nc21 returned Luciferase inh 0%[11.4 µM].
For CCOc1ccc2nc(NC(=O)CS(=O)(=O)c3ccccc3)sc2c1 the results were GBA mod inconclusive, PK Bst >57 and Luciferase inh -24%.
`CN(C)C(=O)C1CCN(Cc2c[nH]c3ccccc23)CC1` gave Luciferase inh 6%[11.4 µM].
For Cc1onc(-c2ccccc2)c1C(=O)Nc1nc2c(s1)CCCC2 the results were GBA mod inconclusive, PK Bst >57 and Luciferase inh 0%.
Screening Cc1cc2nc(-c3ccc(NC(=O)C(C)C)cc3)oc2cc1C returned Luciferase inh -1%.
Screening CCN1CCN(c2ncc(C(=O)Nc3c(F)cc(F)cc3Br)c3ccccc23)CC1 returned GBA mod 12*, PK Bst >57 and Luciferase inh 1%.
For COc1ccccc1CNc1cc(-c2c(C)noc2C)ncn1 the results were Luciferase inh 0%[2.29 µM].
For CCC(=O)Nc1ccc(NC(=O)c2cc3ccccc3o2)cc1 the results were Luciferase inh -21%.
Screening COc1cccc(Nc2ncc3nc(CCc4ccccc4)c(=O)n(C[C@H]4CCCO4)c3n2)c1 returned Luciferase inh 1%[11.4 µM].
O=C(Nc1ncc2c(n1)CC(c1ccccc1)CC2=O)c1ccco1 (stereo not drawn) was read as GBA mod >77, PK Bst >57 and Luciferase inh 1%.
For CN1CCN(CCCN)CC1 the results were Luciferase inh 2%[11.4 µM].
COc1ccc(-c2nnc(-c3cccs3)o2)cc1OC was read as Luciferase inh 13µM*.
Cc1nnc2ccc(N3CCC(C(N)=O)(N4CCCCC4)CC3)nn12 was read as Luciferase inh -1%.
COc1cccc(Cn2c(=O)c(-c3cccs3)nc3cncnc32)c1 was read as Luciferase inh 1%[11.4 µM].
For CC(C)(C)Cc1nc(-c2ccccn2)no1 the results were GBA mod >77, PK Bst >57 and Luciferase inh -3%.
`O=C(COC(=O)C1CCCN1S(=O)(=O)c1ccc(Cl)cc1)Nc1ccc2c(c1)OCO2` (stereo not drawn) gave GBA mod inconclusive, PK Bst inactive and Luciferase inh -2%.
Screening Cc1ccc(-c2nc(C#N)c(NCc3ccco3)o2)cc1 returned GBA mod >77, PK Bst >57 and Luciferase inh -12%.
`C=CC[C@@H]1C=C[C@H](O/N=C(\C)CCN2CCc3nc(-c4ccccc4)c(-c4ccccc4)cc3C2)[C@H](CO)O1` gave Luciferase inh 1%[11.4 µM].
Screening Nc1cc(Cl)c(NC2=NCCN2)c(Cl)c1 returned Luciferase inh 1%.
`CCn1c(Cn2nnc(-c3ccccc3)n2)nnc1SCC(=O)Nc1ccccc1` gave GBA mod 9.6*, PK Bst >57 and Luciferase inh 1%.
For CCOC(=O)c1c(C)n(C)c2ccc(O)c(CN(C)C)c12 the results were PK Bst >57 and Luciferase inh -2%.
For Nc1ccc(N(S(=O)(=O)c2ccccc2)S(=O)(=O)c2ccccc2)c(Cl)c1 the results were Luciferase inh 2%[11.4 µM].
For COc1ccccc1Nc1nnc(SCC(=O)N2CCCC2=O)s1 the results were GBA mod >77 and Luciferase inh 20µM*.
Screening O=C(OCC(=O)c1cccs1)c1ccccc1 returned Luciferase inh 13µM*.
For Cc1ccc([C@@H](O)c2cnc(C)n2Cc2ccccc2)cc1 the results were Luciferase inh 0%[11.4 µM].
For COc1ccccc1C(=O)NCc1ccc2c(c1)OCO2 the results were Luciferase inh 1%.
`CCCCOc1ccc(-c2nnc(N)s2)cc1` gave PK Bst inactive and Luciferase inh -15%[25.5 µM].
CCc1cccc(CC)c1N(COC)C(=O)Cn1c(CO)nc2ccccc21 was read as GBA mod >15, PK Bst >57 and Luciferase inh 2%.
Screening COC(=O)/C=c1/sc2nc3ccccc3n2c1=O returned GBA mod inconclusive and Luciferase inh -5%.
c1cncc(CNCc2cccnc2)c1 was read as Luciferase inh 1%[11.4 µM].
Cc1cc(NC(=O)c2ccc3c(c2)OCCO3)no1 was read as PK Bst 3* and Luciferase inh 2µM*.
CCOc1ccc(NC(=O)Cn2nnc(-c3ccccc3F)n2)cc1 was read as GBA mod >77, PK Bst >57 and Luciferase inh 1%.
`Cc1cc(NC(=O)c2cc3ccccc3o2)cc(C)c1OCC(=O)N1CCOCC1` gave GBA mod >77 and Luciferase inh 16µM*.
O=C1CC(c2ccccc2)Cc2nc(NCc3ccco3)ncc21 (stereo not drawn) was read as GBA mod >77, PK Bst 5.2* and Luciferase inh 3.2µM*.
For Cn1c(=O)c2nc(-c3ccccc3)oc2c2ccccc21 the results were GBA mod >77, PK Bst 0.43* and Luciferase inh -3%.
`O=C(CSCc1ccccc1Cl)N1CCN(c2ccccn2)CC1` gave GBA mod 15*, PK Bst >57 and Luciferase inh -1%.
Screening CCCCNc1ncnc2c1cnn2-c1ccccc1 returned Luciferase inh 13µM*.
c1ccc(-c2nc(NCC3CCCO3)c3ccccc3n2)nc1 (stereo not drawn) was read as PK Bst >11 and Luciferase inh -1%[25.5 µM].
CCc1cccc(CC)c1N(COC)C(=O)Cn1nnc2ccccc21 was read as PK Bst 6.7* and Luciferase inh -1%[25.5 µM].
Screening Cc1cn([C@H]2C[C@H](N=[N+]=[N-])[C@H](CO)O2)c(=O)[nH]c1=O returned Luciferase inh 1%[11.4 µM].
COc1cc(C(=O)Nc2cc(C)c(OCC(=O)N3CCOCC3)c(C)c2)cc(OC)c1OC was read as Luciferase inh -1%.
Screening O=C(COc1ccccc1O)c1cccs1 returned GBA mod >77, PK Bst >57 and Luciferase inh 2%.
For CCOc1ccc(C(=O)NCCn2cc(SCC(=O)Nc3cc(C)on3)c3ccccc32)cc1 the results were PK Bst >57 and Luciferase inh 16µM*.
`COCCn1c(=O)cnc2cnc(OCc3ccccc3)nc21` gave Luciferase inh 0%[11.4 µM].
Screening Cc1csc(C(C#N)C(=O)c2cc3ccccc3o2)n1 (stereo not drawn) returned GBA mod >77, PK Bst inconclusive and Luciferase inh 13µM*.
CN(C)c1ccc(-c2nc(Nc3ccncc3)c3ccccc3n2)cc1 was read as Luciferase inh 0.4µM*.
`O=C(Nc1nc2ccccc2[nH]1)C1CCCO1` (stereo not drawn) gave Luciferase inh -12%.
For Cc1noc(C)c1S(=O)(=O)Nc1ccc(C(=O)NC2CCCCCC2)cc1 the results were GBA mod 5.8*, PK Bst >57 and Luciferase inh -1%.
O=C(O)c1ccccc1-c1ccccc1C(=O)Nc1ccc2c(c1)Cc1ccccc1-2 was read as Luciferase inh 7%[11.4 µM].

Source: PubChem
